Each structure is given as a SMILES string.
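Also: purified Escherichia coli-expressed rice kinase domain construct.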

The subject of the experiment is LOC_OS05G07850-cb002. The experiment can be described thus: thermal shift delta Tm vs DMSO control; higher = stronger stabilization (binding). The conditions noted are these: 12.5 µM; protein concentration 2 µM. In outline: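 Rice kinase domain constructs, made in E. coli and purified, were placed in 96-well plates at 2 μM in 19.5 μl of 100 mM potassium phosphate pH 7.5, 150 mM NaCl, 10% glycerol and 5 × SYPRO Orange, with compound in DMSO. A temperature ramp from 25°C to 95°C at 0.05°C/s was used for differential scanning fluorimetry. The melting temperature shift is a triplicate mean compared with DMSO-only protein, derived from Boltzmann fits.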
Take `c1cncc(CN2CCC(n3ncc4c(N5CCOCC5)nc(-c5ccc6[nH]ccc6c5)nc43)CC2)c1`: the “thermal shift delta Tm” value came to 0.6 °C.

On to `CCCS(=O)(=O)Nc1ccc(F)c(C(=O)c2c[nH]c3ncc(Cl)cc23)c1F`, for which the “thermal shift delta Tm” value was determined as 5.57 °C.

For `COC(=O)N[C@@H](C)CNc1nccc(-c2cn(C(C)C)nc2-c2cc(Cl)cc(NS(C)(=O)=O)c2F)n1` [Encorafenib (LGX818)], the “thermal shift delta Tm” value stood at 5.07 °C.

Consider `O=C1c2c(O)cc(O)cc2OC(c2ccc(O)c(O)c2)C1O` (stereo not drawn) [Taxifolin (Dihydroquercetin)], for which the “thermal shift delta Tm” value was 3.32 °C.

Regarding `CCCCCCCCCCCCc1ccc(S(=O)(=O)Nc2nncs2)cc1`, the “thermal shift delta Tm” value stood at 0.11 °C.

Take `COc1cc2c(c(OC)c1OC)-c1c(cc3c(c1OC)OCO3)CC(C)C(C)C2` (stereo not drawn) [Schisandrin B (Sch B)]: the “thermal shift delta Tm” value is 1.23 °C.

In the case of `CS(=O)(=O)c1ccc(-c2cnc(N)c(C(=O)Nc3ccccc3)n2)cc1`, the “thermal shift delta Tm” value worked out at 8.7 °C.

For the compound `CC1Oc2cc(cnc2N)-c2c(nn(C)c2C#N)CN(C)C(=O)c2ccc(F)cc21` (stereo not drawn), the “thermal shift delta Tm” value came out at 2.16 °C.

Turning to `Cc1ccc2nc(NCCN)c3ncc(C)n3c2c1`, the “thermal shift delta Tm” value was found to be 0.79 °C.

On to `C[C@@H](N)c1ccc(C(=O)Nc2ccnc3[nH]ccc23)cc1`, for which the “thermal shift delta Tm” value amounted to 3.37 °C.

On to `CCn1c(N)c(C(=O)NC)c(=O)c2ccc(C#CC(C)(O)COC)nc21` (stereo not drawn), for which the “thermal shift delta Tm” value turned out to be 5.21 °C.

On to `COC(=O)[C@]12CCC(C)(C)C[C@H]1[C@H]1C(=O)C=C3[C@@]4(C)C=C(C#N)C(=O)C(C)(C)[C@@H]4CC[C@@]3(C)[C@]1(C)CC2` [Bardoxolone Methyl], for which the “thermal shift delta Tm” value is -6.24 °C.

As to `COc1cc(Nc2ncc(F)c(Nc3ccc4c(n3)N(COP(=O)(O)O)C(=O)C(C)(C)O4)n2)cc(OC)c1OC` [R788 (Fostamatinib) Disodium], the “thermal shift delta Tm” value is 7.08 °C.
